# Data reported in ChEMBL document CHEMBL3988442, “University of Dundee, Small-Polar-MMV Screening Library” (2021).
# Hit rate of the full screen: of about 48,000 compounds, about 13,000 (27%) showed an effect of 50% or more. Some of the results follow.
# System: Wolbachia pipientis
# Test: Anti-Wolbachia Cell-Based Screen
# Assay type: functional
# Set-up: scale not given: in the data most compounds retested in dose-response had high values
# Settings: 5 µM
row,SMILES,Percent Effect [%]
1,CCOc1ccc(N(C)S(=O)(=O)c2c[nH]c(C(C)C)n2)cc1,-17.69
2,Cc1[nH]nc(CCC(=O)N2C[C@H]3CC[C@@H]2CN(C(=O)N(C)C)C3)c1C,-18.31
3,NC(=O)C1CCCCN1C(=O)c1ccc(Br)s1 (stereo not drawn),11.69
4,CCC(CC)(CN)NC(C)c1ccccc1 (stereo not drawn),4.415
5,Cc1cccc(NS(=O)(=O)c2cnn(C)c2)c1C#N,-6.698
6,CN(Cc1ccc(F)cc1)C(=O)NCC1(N2CCOCC2)CCSC1 (stereo not drawn),-20.26
7,Cl.FC(F)Oc1ccc(CNCc2cc(Cl)c3c(c2)OCO3)cc1,-3.122
8,CC(C)c1cc2c(O)nc(CSCC(=O)NCc3ccncc3)nc2s1,17.11
9,COc1ccc(S(=O)(=O)NC(=O)COC2CCCCC2)cc1C,99.33
10,Cc1nn(C2CCCC2)c2nc(C(C)(C)CN3CCN(C)CC3)[nH]c12,98.14
11,CNC(=O)[C@@H]1C[C@@H](N)CN1C1CCN(Cc2ccccn2)CC1,-2.984
12,Cc1cc2c(=O)n3c(nc2s1)CCN(C(=O)c1scnc1C)CC3,-10.56
13,CS(=O)(=O)CCN(CCc1cccc(F)c1)C1CC1,102.8
14,O=C(CN1CCN(c2ncccn2)[C@@H]2CS(=O)(=O)C[C@@H]21)N1CCCCC1,-9.163
15,Cc1nc(O)c2nnn(C[C@H]3CCCN3C(=O)c3cccc(F)c3)c2n1,-3.685
16,COCCCNC(=O)CN(C)C(=O)c1cc(C)sc1C,-3.68
17,O=C(NCc1cccs1)[C@]12COC[C@H]1CN(c1ncccn1)C2.O=C(O)C(F)(F)F,-12.11
18,CCOc1cccc(CN2CCCC(Nc3ccc(F)cc3)C2)c1O (stereo not drawn),-11.06
19,O=C(c1nc(-c2ccc3cc[nH]c3c2)no1)N1CCCC1,5.655
20,CN(C)C[C@H]1O[C@H](Cc2cc(-c3ccccn3)on2)CC[C@@H]1O,-5.695
21,Cc1noc(C)c1CN1CCc2nn(C(C)C)c(=O)cc2C1,-7.391
22,COCC1CN(C(=O)c2cccn2C)Cc2cnn(C)c21 (stereo not drawn),3.786
23,Cc1csc(N2CCC(NCC3(O)CCc4ccccc43)CC2)n1 (stereo not drawn),-8.914
24,O=C(CC(F)(F)F)Nc1cc(F)ccc1OCC1CCCO1 (stereo not drawn),91.81
25,COCc1c(C(=O)NC2CCCC2)nnn1-c1ccc(C)cc1,-4.164

row,SMILES,Percent Effect [%]
1,NC(=O)c1cc(C2CCCN(C(=O)CCc3cscn3)C2)n[nH]1 (stereo not drawn),0.5679
2,Cc1cccc(OCc2nnc(SCC3CCCN(C)C3)o2)c1 (stereo not drawn),17.13
3,CCc1nc(CN2CCCN(C(=O)c3ccco3)CC2)cs1,109.2
4,CNC(=O)[C@H]1C[C@@H]2CN(Cc3csc(C)n3)C[C@@H]2N1S(C)(=O)=O.O=C(O)C(F)(F)F,110
5,OC1(CNc2ccc(Br)cn2)CCOCC1,9.923
6,N#Cc1c(Cl)nsc1NCC1(c2ccccc2)CCC1,12.51
7,Fc1cccc(C2CCCCN2Cc2nc(-c3cnccn3)no2)c1 (stereo not drawn),-8.906
8,O=C(O)c1c[nH]c2cc(NS(=O)(=O)c3ccc(Cl)cc3F)ccc12,101.8
9,CN1C[C@H]2CN(Cc3cccc(OC(F)(F)F)c3)CCN2C1=O,-0.9762
10,Fc1ccc(C(CNc2ccncn2)N2CCCC2)cc1 (stereo not drawn),85.77
11,O=C(NCCSC1CCCC1)c1cc(C2CC2)on1,6.284
12,O=C(c1cnccn1)N1CCN(Cc2cccnc2)c2ncccc2C1,97.13
13,CCn1c(CN2CCOC(Cn3cccn3)C2)nc2c(F)cccc21 (stereo not drawn),-12.64
14,O=C(c1cccc(F)c1)N1CCc2ncc(Cn3cccn3)n2CC1,90.68
15,O=C(O)C(F)(F)F.O=C(O)C(F)(F)F.c1ccc(NCc2cn3c(n2)CN(Cc2cccs2)CC3)nc1,4.417
16,CC(C)Nc1ccc2nc(C3CCN(C(C)C)CC3)nn2c1.O=C(O)C(F)(F)F,7.625
17,N#CC1C(=O)Nc2c(cnn2C2CCCC2)C12CCCCC2 (stereo not drawn),30.08
18,Cc1cnn(CC(=O)Nc2cc(-n3nnnc3C3CC3)ccc2F)c1,-3.572
19,CC(C)NC(=O)CN(C)C1CCN(c2ccc(Cl)cn2)CC1,-2.588
20,COc1cc2[nH]c(C(=O)O)cc2c(OC)c1C,98.44
21,COc1cc(NC(=O)C2CC(=O)N(c3cccc(F)c3)C2)ncn1 (stereo not drawn),-6.208
22,CCCn1ncc(C(=O)N(CCOC)Cc2c(C)nn(CC)c2C)c1C,-10.36
23,Cc1cnn(C2CCCN(C(=O)c3ccnc(N(C)C)c3)C2)c1 (stereo not drawn),7.39
24,Fc1cnc(N2CCOC3(CCN(Cc4cccs4)CC3)C2)nc1.O=C(O)C(F)(F)F.O=C(O)C(F)(F)F,104.4
25,CC(C)Oc1ncc(C(=O)N2CCC(CC(N)=O)CC2)cc1Cl,-16.32

row,SMILES,Percent Effect [%]
1,COc1ccc(C(C)NC(=O)Nc2nnc(C)s2)c(OC)c1 (stereo not drawn),5.487
2,Clc1ccccc1-c1cc(CNc2ncnc3c2CCNCC3)no1,100.4
3,Cc1c(C)c2c(c(C)c1O)CC[C@](C)(C(=O)O)O2 [(R)-TROLOX],132.5
4,CCc1nc2c(N3CCCC(c4nccn4CCOC)C3)ncnc2o1 (stereo not drawn),-3.273
5,COCCn1cc2c(n1)C(CNC(=O)c1cc(C)[nH]c1C)OCC2 (stereo not drawn),94.61
6,COCCN1C(=O)[C@]2(CC[C@@H]3CN(C(=O)NC4CCCC4)C[C@@H]32)N=C1C,-7.65
7,CC(C)CNC(=O)c1ccc(NC(=O)NC(C)(C)CO)cc1Cl,-9.16
8,CCN1CCN(CC(O)c2ccc(Br)cc2)CC1 (stereo not drawn),16.45
9,Cc1cnc(CN(C)C2CCN(CCn3cc(C#N)cn3)C2)o1 (stereo not drawn),2.575
10,CN(C)CC(=O)N1CCc2sc(C(=O)N3CCOCC3)cc21,66.53
11,O=C(c1ccsc1)N1CC[C@H]2C[C@@H](c3nnc(C4CC4)o3)O[C@@H]2C1,4.587
12,COc1cccc(CN(Cc2ncc[nH]2)Cc2ccco2)c1.O=C(O)CC(O)(CC(=O)O)C(=O)O,114.4
13,CC(=O)N1CCN(C2CCc3ccccc32)CC1 (stereo not drawn),10.52
14,O=C(CN1CCc2c(ncn2C2CC2)C1)NC1CCOCC1,127.5
15,CCOc1ccc2c(c1)C=C(C(=O)NC(C)Cn1cccn1)CO2 (stereo not drawn),15.57
16,O=C(c1cccnc1)N1CCc2c(COCC3CC3)cncc2C1,11.19
17,CC1CCC(NS(=O)(=O)CC(=O)Nc2ccccc2N2CCCC2)CC1 (stereo not drawn),3.293
18,c1ccc(C2CCCN2Cc2nnnn2C2CC2)cc1 (stereo not drawn),-9.931
19,Cc1nc(N2CCOCC2)nc2c1COCC21CCN(CC(C)C)C1 (stereo not drawn),0.306
20,Cc1cc(CC(=O)NC2CCCN(c3ccccc3F)C2=O)n[nH]1 (stereo not drawn),95.19
21,Cc1ccc(-c2ccnc(NC(C)c3ncc[nH]3)n2)c(C)n1 (stereo not drawn),7.863
22,Cc1cc(N)nc(SC2CCN(c3ccccc3)C2=O)n1 (stereo not drawn),-22.79
23,CC(NCc1ccncc1)c1cc2c(cc1Br)OCCO2 (stereo not drawn),-11.71
24,CC(C1CC1)N(C)C(=O)CCn1cccn1 (stereo not drawn),-12.77
25,COCCN(Cc1ccc(F)cc1Cl)C(=O)c1ccncc1,-4.791

row,SMILES,Percent Effect [%]
1,CS(=O)(=O)c1ccc(NC(=O)NCc2ccc3c(c2)CCC3)cn1,2.355
2,O=C(C1CCOCC1)N1C[C@@H]2C[C@@H](c3nc(C4CC4)cs3)O[C@@H]2C1.O=C(O)C(F)(F)F,2.3
3,CC(=O)N1CCC(N2CCOC[C@H]2c2nc(-c3ccccc3)c[nH]2)CC1,-17.76
4,CC(c1nccs1)N(C)Cc1ccc(CCC(C)(C)O)cc1 (stereo not drawn),-1.522
5,CC(C)NC(=O)[C@@H]1Cc2[nH]cnc2CN1CCCc1ccccc1,-2.135
6,COc1cc(NC(=O)C2CC(=O)N(c3cccc(Br)c3)C2)ncn1 (stereo not drawn),-7.851
7,Cc1ccnc(N2CCC(C(N)=O)CC2)n1,120.1
8,Cc1ccsc1C(=O)N1CC(C(=O)N2CCCC2)C2(CCOCC2)C1 (stereo not drawn),-0.2023
9,CC(C)N(C)Cc1cc(=O)n2c(n1)CN(C(=O)c1ccnnc1)CCC2,96.43
10,Cc1nn(C)c(C)c1C1CCCN1Cc1nc2ccccc2n1C (stereo not drawn),136.2
11,CCc1nsc(N2CCOC3(CCCC3)C2)n1,2.616
12,O=C(c1ccc(C2CCCO2)s1)N1CCCOCC1 (stereo not drawn),7.048
13,COCCS(=O)(=O)Cc1nnnn1-c1ccccc1,8.083
14,CCc1nc(CSCc2csc(CS(C)(=O)=O)n2)cs1,115
15,Cc1nc[nH]c1-c1c(-c2ccccc2)ncn1C1CCNC1 (stereo not drawn),7.819
16,COCCn1nc(C(=O)N(C)Cc2ccc3ccccc3c2)ccc1=O,98.47
17,CCN(CC1CN(CCc2ccccn2)CCO1)c1cccnn1 (stereo not drawn),-0.8374
18,O[C@H]1CC[C@@H](Cc2cc(-c3ccc(F)cc3)on2)O[C@@H]1CNCC1CC1,6.759
19,COc1ccc2[nH]cc(-c3ccnc(N4CCC(C)CC4)n3)c2c1,108.4
20,CCS(=O)(=O)c1ncc(CN2CCSCC2)n1CCc1ccccc1,0.5583
21,Cc1ccc(-c2nc(CC(=O)NCC3CCOC3)cs2)o1 (stereo not drawn),7.713
22,COCCNC(=O)c1cccnc1Oc1ccc(Cl)cc1,115.3
23,O=C(O)c1cc(-c2ccncc2)cc(S(=O)(=O)NCc2ccccn2)c1,-3.238
